Results taken from the supplement of paper PMC6555819.

Tests used:
Assay in all cases: PBM binding z-score (relative to random genomic background probes); higher = stronger binding; sequences stand for … in GC…GCGATTGACAGCGTAGAATGAAGG
[1] = system: FXR:RXRa (NR concentration 270 nM, RXRa partner concentration 90 nM)
Summary of the method: (§1)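 Binding buffer was PBS pH 7.4 with 2% milk, 0.02% Triton X-100, 1 mM DTT, 0.2 mg/mL BSA and 0.4 mg/ml salmon testes DNA. In it, ligand-free nuclear receptor dimers were incubated 1 h on custom Agilent 4×180K protein-binding microarrays carrying double-stranded probes. Antibodies against each partner (one per run) detected binding, and z-scores were calculated against random background probes after regression normalization of scanned fluorescence.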

[2] = system: LXRa:RXRa (NR concentration 270 nM, RXRa partner concentration 90 nM)
Summary of the method: as §1

[3] = system: LXRa homodimer (NR concentration 270 nM)
Summary of the method: as §1

[4] = system: LXRb:RXRa (NR concentration 270 nM, RXRa partner concentration 90 nM)
Summary of the method: as §1

[5] = system: LXRb homodimer (NR concentration 270 nM)
Summary of the method: as §1

[6] = system: PPARa:RXRa (NR concentration 270 nM, RXRa partner concentration 90 nM)
Summary of the method: as §1

[7] = system: PPARg:RXRa (NR concentration 180 nM, RXRa partner concentration 90 nM)
Summary of the method: as §1

[8] = system: PPARg:RXRa 270nM:90nM, anti-RXR (NR concentration 270 nM, RXRa partner concentration 90 nM)
Summary of the method: as §1

[9] = system: PPARg:RXRa 30nM:10nM, anti-RXR (NR concentration 30 nM, RXRa partner concentration 10 nM)
Summary of the method: as §1

[10] = system: PPARg:RXRa 90nM:30nM, anti-RXR (NR concentration 90 nM, RXRa partner concentration 30 nM)
Summary of the method: as §1

[11] = system: PPARg:RXRa DBDmut IVT, anti-RXR (DBD mutation: RXRa K156A/R161A, NR concentration 270 nM, RXRa partner concentration 90 nM)
Summary of the method: as §1

[12] = system: PPARg:RXRa IVT, anti-PPARg (NR concentration 270 nM, RXRa partner concentration 90 nM)
Summary of the method: as §1

[13] = system: PPARg DBDmut:RXRa IVT, anti-PPARg (DBD mutation: PPARg1 K132A/R137A, NR concentration 270 nM, RXRa partner concentration 90 nM)
Summary of the method: as §1

[14] = system: PPARg DBDmut IVT, anti-PPARg (DBD mutation: PPARg1 K132A/R137A, NR concentration 270 nM)
Summary of the method: as §1

[15] = system: PPARg homodimer (NR concentration 180 nM)
Summary of the method: as §1

[16] = system: PXR:RXRa (NR concentration 270 nM, RXRa partner concentration 90 nM)
Summary of the method: as §1

[17] = system: PXR homodimer (NR concentration 270 nM)
Summary of the method: as §1

[18] = system: RARa:RXR (NR concentration 270 nM, RXRa partner concentration 90 nM)
Summary of the method: as §1

[19] = system: RARa homodimer (NR concentration 270 nM)
Summary of the method: as §1

[20] = system: RARb:RXRa (NR concentration 270 nM, RXRa partner concentration 90 nM)
Summary of the method: as §1

Row | Sequence | PBM binding z-score [1] | PBM binding z-score [2] | PBM binding z-score [3] | PBM binding z-score [4] | PBM binding z-score [5] | PBM binding z-score [6] | PBM binding z-score [7] | PBM binding z-score [8] | PBM binding z-score [9] | PBM binding z-score [10] | PBM binding z-score [11] | PBM binding z-score [12] | PBM binding z-score [13] | PBM binding z-score [14] | PBM binding z-score [15] | PBM binding z-score [16] | PBM binding z-score [17] | PBM binding z-score [18] | PBM binding z-score [19] | PBM binding z-score [20]
1 | ACTATTATTTGACTTAGGGCAACCGATACGACGC | 0.71 | 0.925 | 1.54 | 0.685 | 1.46 | 0.557 | 1.15 | 0.779 | 0.924 | 0.948 | 0.814 | 0.633 | 1.79 | 2.46 | 2.16 | 0.502 | 1.69 | 0.728 | 3.4 | 1.21
2 | ATCTCTTGGTAACAAGTTCAGTGAAAGAGAGGAC | 0.45 | 0.448 | 0.452 | 0.565 | 0.787 | 0.547 | -0.00548 | 0.156 | 0.0559 | 0.28 | -0.454 | 0.272 | 0.927 | 1.13 | 0.303 | 1.67 | 1.14 | 0.676 | 0.0703 | 1.37
3 | TCAGACAGGTCAAGGTAACTCAGGTACGCAGTCG | 4.86 | 4.63 | 0.984 | 3.22 | 0.435 | 4.62 | 3.57 | 4.27 | 3.93 | 4.13 | 2.85 | 2.73 | 0.0851 | 0.283 | 1.88 | 2.46 | 0.321 | 3.37 | 0.676 | 4.31
4 | TCATATAGGTAAATGCTAGGTGAAGGTCCGATCT | 0.907 | 0.779 | 0.342 | 0.347 | 0.0631 | 1.29 | 0.837 | 2.13 | 3.86 | 2.91 | 4.03 | 2.74 | 1.1 | 0.608 | 0.952 | 0.662 | 0.475 | 0.786 | 1.04 | 0.552
5 | CCAGACTGGTGAAAGGTAACTCAGTCTGGTACGC | -0.45 | -0.241 | -0.759 | -0.0625 | -0.842 | 1.46 | 2.67 | 3.83 | 1.66 | 3.26 | 0.00689 | 0.829 | -0.709 | -0.951 | 0.201 | -0.0709 | -0.492 | 0.039 | -0.414 | 0.363
6 | GCATATAGGTAATACAAGGTGAAAGTACGATTGT | 0.899 | 2.24 | 0.263 | 0.874 | -0.16 | 1.82 | 1.98 | 1.86 | 0.776 | 1.17 | 3.58 | 3.44 | 1.47 | 0.563 | 0.701 | 0.648 | 0.0601 | 1.84 | 0.78 | 0.387
